This passage reports Potency results from PubChem BioAssay (Tox21).

Experiment [1] can be described thus: Nuclear factor erythroid 2-related factor 2/antioxidant responsive element (Nrf2/ARE) small molecule agonists: luciferase reporter gene qHTS assay in human keratinocytes (AID 1919969). Also: nearly all actives have a fitted effect of over 35% in size. Also: potency is read from the fitted curve at half-maximal effect.
The target in experiment [2] is Gonadotropin-releasing hormone receptor (Homo sapiens) (UniProt P30968). Put plainly: Human gonadotropin-releasing hormone receptor (GnRHR) small molecule agonists, calcium flux assay in GnRHR-HEK293 cells (AID 1920063). Also: nearly all actives have a fitted effect of over 35% in size. The gist of the method: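 Calcium flux, agonist mode, human GnRHR stably integrated in HEK293; dye 1 h at 37 C before compound; Ex/Em=480/540 kinetic read, 3 min; 15 concentrations, triplicate.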
Chain of Gonadotropin-releasing hormone receptor (Homo sapiens) (P30968 whole entry, looked up): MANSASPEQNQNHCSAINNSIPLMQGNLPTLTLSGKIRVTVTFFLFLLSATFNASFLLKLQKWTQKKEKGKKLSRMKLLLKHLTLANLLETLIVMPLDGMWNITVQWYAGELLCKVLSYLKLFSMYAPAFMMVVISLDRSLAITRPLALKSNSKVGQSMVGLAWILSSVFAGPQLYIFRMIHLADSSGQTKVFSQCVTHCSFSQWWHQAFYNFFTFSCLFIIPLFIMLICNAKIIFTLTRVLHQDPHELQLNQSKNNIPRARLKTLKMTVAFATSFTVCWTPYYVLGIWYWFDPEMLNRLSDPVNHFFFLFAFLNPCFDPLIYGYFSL

The target in experiment [3] is KiSS-1 receptor (Homo sapiens) (UniProt Q969F8). Put plainly: Human kisspeptin (KISS1R) small molecule agonists, calcium flux assay in KISS1R-HEK293 cells (AID 1920064; active = well fitted activation curve with a large enough effect in the repeat runs). The procedure, abridged: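 Triplicate 15-concentration series were applied to dye-loaded human KISS1R HEK293 cells, and agonist-evoked calcium fluorescence was captured for 3 min.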
Chain of KiSS-1 receptor (Homo sapiens) (Q969F8 whole entry, looked up): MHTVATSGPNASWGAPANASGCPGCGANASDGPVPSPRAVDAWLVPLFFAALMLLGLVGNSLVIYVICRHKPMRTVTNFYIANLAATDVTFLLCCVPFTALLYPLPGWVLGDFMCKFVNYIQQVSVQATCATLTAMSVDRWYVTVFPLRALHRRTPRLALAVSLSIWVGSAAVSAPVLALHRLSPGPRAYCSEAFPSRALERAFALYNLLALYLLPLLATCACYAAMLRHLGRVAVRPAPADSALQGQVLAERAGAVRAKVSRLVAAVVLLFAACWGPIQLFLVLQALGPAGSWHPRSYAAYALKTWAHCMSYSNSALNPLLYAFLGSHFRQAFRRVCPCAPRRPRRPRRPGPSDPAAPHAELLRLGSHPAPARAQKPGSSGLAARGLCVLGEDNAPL
(In general: A change in cytosolic calcium serves as a functional read-out for many receptors and channels.)

Experiment [4] is described as follows: p53 small molecule agonists, cell-based qHTS assay with human liver microsomes (AID 1963577).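 Also: p53 response element beta-lactamase reporter cells with liver microsomes plus NADPH.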 The gist of the method:
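Steps: plate p53RE-bla cells, incubate 5 h at 37 C; add compound in DMSO; add microsomes (0.5 mg/mL final) and NADPH (0.5 mg/mL final); incubate 16 h at 37 C; add LiveBLAzer, 2 h RT; read fluorescence.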
(In general: Quantitative high-throughput screening tests each substance at several concentrations.)

Experiment [5] can be described thus: p53 small molecule agonists, cell-based qHTS assay with rat liver microsomes (AID 1963578). The gist of the method:
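Metabolic activation is supplied by rat liver microsomes with NADPH (each 0.5 mg/mL final). p53RE-bla cells incubate with compound 16 h at 37 C; reporter activity is measured by LiveBLAzer fluorescence.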

Experiment [6] in a line: p53 small molecule agonists, cell-based qHTS assay with rat liver microsomes: qHTS cell viability counter screen (AID 1963580). Also: nearly all actives have a fitted effect of over 45% in size. Also: potency is read from the fitted curve at half-maximal effect. The gist of the method: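 Luminescent ATP readout (CellTiter-Glo, 30 min at room temperature) reports viability of p53RE-bla HCT-116 cells after 16 h at 37 C with test compounds under metabolic activation by rat liver microsomes and NADPH at 0.5 mg/mL final each.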

Experiment [7] is described as follows: cAMP Responsive Elements (CRE) small molecule antagonists, cell-based qHTS assay (AID 1963591; active = well fitted inhibition curve with a large enough effect in the signal ratio in the repeat runs, not every such curve was filed as active; the % refers to the signal ratio). The gist of the method:
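Fluorescence intensity from cleaved LiveBLAzer B/G substrate (2 h, room temperature) quantified CRE-bla activity in HEK 293T cells exposed 3 h to compound with 0.25 uM final NKH477.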

In experiment [8] the target is Beta-2 adrenergic receptor (Homo sapiens) (UniProt P07550). Put plainly: Adrenergic beta2 receptor (ADRB2) small molecule antagonists, cell-based qHTS assay (AID 1963592). Also: series mostly up to about 92 µM; nearly all actives have a fitted effect of over 50% in size. The procedure, abridged:
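Assay format: CHO-ADRB2 cells, 18-20hr seeding at 37C/5% CO2, then compound plus 1nM isoproterenol agonist mix for 0.5hr RT. Homogeneous time-resolved fluorescence cAMP detection after 1hr, expressed as 665/615 nm ratio.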

The target of experiment [9] is D(2) dopamine receptor (Homo sapiens) (UniProt P14416). Put plainly: Dopamine D2 receptor (DRD2) small molecule agonists, cell-based qHTS assay (AID 1963594). Also: nearly all actives have a fitted effect of over 35% in size. Also: potency is read from the fitted curve at half-maximal effect. The procedure, abridged: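 HEK293 cells stably expressing DRD2 were cultured 24 h at 37 C, then given Ro20-1724 (0.1 mM final) and compounds for 10 min at room temperature. NKH477 (200nM) was then added for 30 min. cAMP was read by HTRF.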
Chain of D(2) dopamine receptor (Homo sapiens) (P14416 whole entry, looked up): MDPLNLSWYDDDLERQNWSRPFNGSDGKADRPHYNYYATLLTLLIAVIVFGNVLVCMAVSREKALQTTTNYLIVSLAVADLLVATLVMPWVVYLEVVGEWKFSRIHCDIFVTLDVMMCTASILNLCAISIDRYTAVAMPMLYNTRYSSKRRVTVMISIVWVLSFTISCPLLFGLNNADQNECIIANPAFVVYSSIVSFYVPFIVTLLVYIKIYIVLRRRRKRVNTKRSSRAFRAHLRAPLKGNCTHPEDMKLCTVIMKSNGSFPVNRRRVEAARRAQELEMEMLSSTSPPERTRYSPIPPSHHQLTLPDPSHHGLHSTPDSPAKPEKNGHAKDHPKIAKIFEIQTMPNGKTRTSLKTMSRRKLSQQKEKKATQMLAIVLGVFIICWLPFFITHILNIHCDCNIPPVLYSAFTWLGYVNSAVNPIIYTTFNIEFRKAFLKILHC

The target is the same in experiment [10]. Put plainly: Dopamine D2 receptor (DRD2) small molecule antagonists, cell-based qHTS assay (AID 1963595; active = well fitted inhibition curve with a large enough effect in the signal ratio in the repeat runs, with a control signal flat; the % refers to the signal ratio; also: potency is read from the fitted curve at half-maximal effect). The gist of the method:
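HEK293 cells stably expressing DRD2 were preincubated with 0.1 mM Ro20-1724, then with compound for 10 min at room temperature. Cells were stimulated with 200 nM NKH477 plus 12 nM quinpirole for 30 min, and cAMP was read by HTRF.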

Experiment [11] can be described thus: G protein-coupled receptor (GPCR) small molecule agonists, calcium flux assay: HEK293 wild type cell line counter screen (AID 1920065). The procedure, abridged:
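Non-specific calcium responders were flagged by adding DMSO-dissolved compounds to dye-loaded cells and reading 480/540 nm fluorescence each second for 3 min; ATP served as positive control.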

Experiment [12] can be described thus: p53 small molecule agonists, cell-based qHTS assay with human liver microsomes: qHTS cell viability counter screen (AID 1963579). Also: nearly all actives have a fitted effect of over 45% in size. Also: potency is read from the fitted curve at half-maximal effect. The gist of the method: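 After the 460/530 nm beta-lactamase read, CellTiter-Glo was added to the same wells and luminescence measured after 30 min at room temperature, giving viability of p53RE-bla cells treated 16 h with compounds plus microsomes and NADPH.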

A short description of experiment [13]: p53 small molecule agonists, cell-based qHTS assay: qHTS cell viability counter screen (AID 1963581). Also: nearly all actives have a fitted effect of over 45% in size. Also: potency is read from the fitted curve at half-maximal effect. The procedure, abridged:
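Multiplexed with the reporter read, a CellTiter-Glo step (30 min, room temperature) gauges ATP-based viability of HCT-116 p53RE-bla cells after 16 h compound incubation at 37 C.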

Experiment [14] in a line: p53 small molecule agonists, cell-based qHTS assay (AID 1963582; active = well fitted activation curve with a large enough effect in the signal ratio in the repeat runs, not every such curve was filed as active; the % refers to the signal ratio). The procedure, abridged: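 Beta-lactamase reporter cells (p53RE-bla) treated with compounds for 16 h at 37 C; FRET substrate, 2 h, room temperature; fluorescence intensity.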
Experiment [15] deals with 5-hydroxytryptamine receptor 2A (Homo sapiens) (UniProt P28223). Description: 5-hydroxytryptamine receptor 2A (HTR2A) small molecule agonists, cell-based qHTS assay (AID 1963587). Also: nearly all actives have a fitted effect of over 30% in size. Also: potency is read from the fitted curve at half-maximal effect. The procedure, abridged:
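HTR2A-CHO cells, plated 18 h at 37 C/5% CO2, dye-loaded 1 h at 37 C; compounds in DMSO added by pin tool (agonist mode). Intracellular calcium flux read as kinetic fluorescence on FDSS over 2 min at 1 s intervals.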

In experiment [16] the target is Muscarinic acetylcholine receptor M1 (Homo sapiens) (UniProt P11229). Description: Cholinergic receptor muscarinic 1 (CHRM1) small molecule agonists, cell-based qHTS assay (AID 1963589). Also: nearly all actives have a fitted effect of over 35% in size. The procedure, abridged:
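qHTS, 15-point titration, 3 independent runs: compounds pin-transferred onto dye-loaded CHRM1-CHO cells (human M1), calcium fluorescence followed every second to detect agonism.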

Experiment [17] can be described thus: cAMP Responsive Elements (CRE) small molecule agonists, cell-based qHTS assay (AID 1963590). The gist of the method:
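Quantitative HTS for CRE agonists: HEK 293T CRE-bla cells, overnight plating, 3 h compound incubation at 37 C/5% CO2, then 2 h room-temperature LiveBLAzer B/G FRET substrate loading.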

Experiment [18] has as its target 5-hydroxytryptamine receptor 2A (Homo sapiens) (UniProt P28223). Description: 5-hydroxytryptamine receptor 2A (HTR2A) small molecule antagonists, cell-based qHTS assay (AID 1963586). Also: nearly all actives have a fitted effect of over 45% in size. The gist of the method: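 CHO cells stably expressing human HTR2A were plated for 18 h at 37 C, then loaded with calcium dye for 1 h. Compounds were preincubated 5 min at room temperature before DOI (4 nM solution) was added. Kinetic fluorescence was read for 3 min.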

The target of experiment [19] is Muscarinic acetylcholine receptor M1 (Homo sapiens) (UniProt P11229). Description: Cholinergic receptor muscarinic 1 (CHRM1) small molecule antagonists, cell-based qHTS assay (AID 1963588). Also: nearly all actives have a fitted effect of over 40% in size. The gist of the method: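 Compounds were tested at 15 concentrations in three independent runs. Dye-loaded CHRM1-CHO cells were exposed 5 min at room temperature before stimulation by acetylcholine added at 50nM. Intracellular calcium was read kinetically on FDSS for 3 min.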
Chain of Muscarinic acetylcholine receptor M1 (Homo sapiens) (P11229 whole entry, looked up): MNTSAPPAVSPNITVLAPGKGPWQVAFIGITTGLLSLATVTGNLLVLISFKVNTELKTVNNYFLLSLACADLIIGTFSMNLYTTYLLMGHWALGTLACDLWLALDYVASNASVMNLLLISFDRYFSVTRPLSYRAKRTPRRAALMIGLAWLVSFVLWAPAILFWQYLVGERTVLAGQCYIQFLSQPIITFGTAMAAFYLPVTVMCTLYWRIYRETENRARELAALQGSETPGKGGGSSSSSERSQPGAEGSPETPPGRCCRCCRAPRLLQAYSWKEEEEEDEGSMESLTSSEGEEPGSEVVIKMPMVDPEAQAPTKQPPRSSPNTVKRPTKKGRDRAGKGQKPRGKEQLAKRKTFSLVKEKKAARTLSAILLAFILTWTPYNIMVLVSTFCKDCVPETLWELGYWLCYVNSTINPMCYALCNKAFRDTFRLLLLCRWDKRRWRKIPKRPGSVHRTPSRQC

The target in experiment [20] is Beta-2 adrenergic receptor (Homo sapiens) (UniProt P07550). Put plainly: Adrenergic beta2 receptor (ADRB2) small molecule agonists, cell-based qHTS assay (AID 1963593).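 Also: CHO cells stably overexpressing human ADRB2.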 The gist of the method: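 CHO cells stably over-expressing ADRB2 were plated overnight at 37C, then dosed with compounds plus a stimulation mix containing 100uM IBMX and 25uM Ro-20-1724 for 0.5hr at room temperature. cAMP was measured by HTRF competition, 1hr.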
Chain of Beta-2 adrenergic receptor (Homo sapiens) (P07550 whole entry, looked up): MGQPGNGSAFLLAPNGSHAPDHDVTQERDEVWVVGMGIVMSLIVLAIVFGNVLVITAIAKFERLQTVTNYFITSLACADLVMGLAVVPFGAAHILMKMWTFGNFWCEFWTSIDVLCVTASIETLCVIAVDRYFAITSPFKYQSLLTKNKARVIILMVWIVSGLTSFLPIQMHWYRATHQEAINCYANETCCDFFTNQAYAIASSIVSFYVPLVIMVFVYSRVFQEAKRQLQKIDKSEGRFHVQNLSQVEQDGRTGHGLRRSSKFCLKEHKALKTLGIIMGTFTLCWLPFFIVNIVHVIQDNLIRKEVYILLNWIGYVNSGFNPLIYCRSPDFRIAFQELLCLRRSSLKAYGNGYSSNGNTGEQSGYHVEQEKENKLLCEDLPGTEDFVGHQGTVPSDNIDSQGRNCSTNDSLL

Results filed as inconclusive are left out. Calls of active or inactive are those of the source. Unless noted, calls follow the shape of the full dose curve.

Chain of 5-hydroxytryptamine receptor 2A (Homo sapiens) (P28223 whole entry, looked up): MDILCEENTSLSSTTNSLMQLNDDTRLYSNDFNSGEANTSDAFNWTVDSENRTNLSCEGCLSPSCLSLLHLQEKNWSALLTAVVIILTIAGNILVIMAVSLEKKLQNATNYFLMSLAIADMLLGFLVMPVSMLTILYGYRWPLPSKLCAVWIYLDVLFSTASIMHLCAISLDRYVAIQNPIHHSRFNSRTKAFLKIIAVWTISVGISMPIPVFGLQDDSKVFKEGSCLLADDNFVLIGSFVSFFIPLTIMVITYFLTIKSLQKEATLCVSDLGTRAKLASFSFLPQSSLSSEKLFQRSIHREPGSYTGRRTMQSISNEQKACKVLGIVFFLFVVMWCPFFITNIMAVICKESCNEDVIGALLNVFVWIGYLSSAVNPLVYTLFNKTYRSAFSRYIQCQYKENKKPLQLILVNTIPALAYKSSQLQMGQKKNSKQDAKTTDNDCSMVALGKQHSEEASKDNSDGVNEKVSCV

As to `COC(=O)Nc1nc2ccc(C(=O)c3cccs3)cc2[nH]1`, the Potency in experiment [1] was 2.66 µM (active). Also, the Potency entry in [2], in experiment [3], in experiment [4], in [5], in experiment [6] and in [7] was “inactive” each time. Moreover, the Potency entry in experiment [8], in experiment [9] and in [10] was “inactive” in each case.

For `O=C(N/N=C/c1ccccc1O)c1ccncc1`, the Potency is 6.68 µM (active) in [1] and 7.93 µM (active) in [12]. Moreover, the Potency entry in experiment [2], in [11], in experiment [4], in experiment [5], in experiment [6] and in experiment [13] was “inactive” each time. Also, the Potency result in experiment [14], in experiment [15], in [16], in [17], in experiment [7] and in [8] was “inactive” each time.

As to `COc1cc2ncnc(Nc3ccc(F)c(Cl)c3)c2cc1OCCCN1CCOCC1`, the Potency entry in [1], in experiment [2], in experiment [3], in experiment [4], in experiment [12] and in experiment [6] was “inactive” throughout. For the same compound, the Potency entry in experiment [18], in experiment [15], in experiment [19], in experiment [16], in experiment [8] and in experiment [20] was “inactive” each time. In experiment [10], the Potency was 29.8 µM (active).

In the case of `CCOc1cccc(-n2cc(C(=O)N3CCN(c4cc(C(=O)O)c5ccccc5c4)CC3)nc2-c2ccc(C)cc2)c1`, the Potency result in experiment [1], in experiment [2], in experiment [11], in experiment [4], in [5] and in experiment [16] was “inactive” throughout. In [10], the Potency result is “inactive”. The Potency in [12] is 17.4 µM (active); in experiment [6] it was 24.6 µM (active); in experiment [13], 24.6 µM (active); in [15], 0.0933 µM (active); in experiment [9], 65.5 µM (active).

For the compound `CC(C)=CCC[C@](C)(O)[C@@H]1CC=C(C)CC1`, the Potency in [1] was 54.5 µM (active). Besides, the Potency entry in experiment [2], in experiment [11], in experiment [5], in [12], in [6] and in experiment [13] was “inactive” in each case. The Potency result in experiment [14], in [18], in experiment [19], in experiment [16], in experiment [17] and in experiment [8] was “inactive” in each case. The Potency entry in experiment [20], in [9] and in [10] was “inactive” throughout.

In the case of `Cc1ccc(O)c(O)c1`, in experiment [1], the Potency was 66.6 µM (active). For the same compound, the Potency entry in [2], in [3], in [4], in experiment [5], in experiment [12] and in [6] was “inactive” throughout. Further, the Potency result in [15], in experiment [19], in experiment [16], in [17], in experiment [7] and in [8] was “inactive” in each case. Besides, in experiment [9], the Potency entry was “inactive”.

Take `OC(CCN1CCCCC1)(c1ccccc1)C1CCCCC1` (configuration not stated): the Potency entry in [1], in experiment [2], in experiment [3], in experiment [12], in experiment [6] and in experiment [13] was “inactive” in each case. For the same compound, the Potency result in [8] and in experiment [9] was “inactive” each time.

Take `Cc1ccc(S(=O)(=O)NC(=O)NC2CCCCC2)cc1`: the Potency result in [1], in [2], in experiment [3], in [12], in [6] and in experiment [15] was “inactive” each time. The Potency entry in experiment [19], in experiment [16], in [17], in experiment [7], in [8] and in experiment [9] was “inactive” throughout. Besides, in experiment [10], the Potency result was “inactive”.

As to `O=C(NCc1ncc(C(F)(F)F)cc1Cl)c1c(Cl)cccc1Cl`, the Potency result in experiment [1], in experiment [2], in experiment [11], in experiment [4], in experiment [5] and in experiment [12] was “inactive” each time. The Potency result in experiment [6], in [13], in experiment [14], in experiment [18], in experiment [15] and in experiment [19] was “inactive” throughout. The Potency result in experiment [16], in experiment [7], in [8], in experiment [9] and in experiment [10] was “inactive” each time.
